High-throughput results as filed in PubChem BioAssay.
An excerpt weighted towards active compounds, which were near 6% of everything screened.
D1 PAM: potentiators of human D1 dopamine receptor; P21728; HEK293 TREx D1 cells, calcium flux, dopamine EC20 potentiation; potentiation, % at 10 µM; 360,000 compounds, 0.036% hits; in the data active = potentiation above about 30%
DRD3 antagonist: antagonists of human D3 dopamine receptor | max response, negative = inhibition, % | D3R cells, DiscoveRx beta-arrestin luminescence, antagonist mode; active compounds read low | 360,000 compounds, 2.5% hits | AID 652054 | P35462; in the data active = max response below about -50%; inconclusive = no clear call, values can overlap the other calls
Target sequence (P35462 whole entry, looked up): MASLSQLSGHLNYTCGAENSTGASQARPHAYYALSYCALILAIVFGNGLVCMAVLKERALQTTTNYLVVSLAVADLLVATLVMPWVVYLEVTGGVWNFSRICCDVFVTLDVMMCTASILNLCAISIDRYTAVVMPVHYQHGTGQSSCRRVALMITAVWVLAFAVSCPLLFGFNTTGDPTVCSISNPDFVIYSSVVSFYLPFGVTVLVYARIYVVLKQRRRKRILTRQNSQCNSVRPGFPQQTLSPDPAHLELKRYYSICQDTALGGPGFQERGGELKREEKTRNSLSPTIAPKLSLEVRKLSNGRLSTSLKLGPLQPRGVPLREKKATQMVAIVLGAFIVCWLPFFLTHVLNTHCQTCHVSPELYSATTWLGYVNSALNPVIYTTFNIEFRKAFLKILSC
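Cells plated overnight at 1500 cells/well, then exposed to library compounds with dopamine controls for 90 minutes at 37 degrees C. DiscoveRx reagent added for 30–60 minutes at room temperature; luminescence read, quantitative HTS format.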
D3 ag: D3 dopamine receptor (human) agonism | D3R DiscoveRx beta-arrestin cells, luminescence, 90 min | max activation, % | 410,000 compounds, 0.58% hits; in the data active = max activation above about 30%
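Agonist-mode cell screen: cells plated at 1500/well and incubated overnight at 37 °C, then exposed to library compounds for 90 min at 37 °C. Detection reagent was added for 30–60 min at room temperature, and luminescence was read.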
D1 agonist: human D1 receptor agonism; 360,000 compounds, 1% hits; activation, % at 2 µM; P21728; HEK293 T-REx D1 cells, calcium flux, agonist mode; in the data active = activation above about 30%
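Agonism was scored from calcium flux recorded over 180 s (1 read/s) after pintool compound addition, following a 10-cycle baseline. Cells were inducible force-coupled HEK293 TREx D1, plated overnight at 30 C and loaded with no-wash calcium dye.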
D1 antagonist: blocks dopamine activation of the human D1 receptor; P21728; HEK293 TREx D1 cells, calcium flux, dopamine EC80; active compounds read low; activity change, negative = inhibition, % at 10 µM; 360,000 compounds, 3.2% hits; in the data active = activity change below about -30%
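After overnight tetracycline induction at 30 C, force-coupled D1 HEK293 cells took up a no-wash calcium dye at room temperature. Compounds were added and monitored 180 s, and the response to EC80 dopamine was then recorded.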
A number is an active result; i = inactive; ? = inconclusive; nt = not tested or not shown; ! = a repeat was not active.

SMILES	D1 PAM	DRD3 antagonist	D3 ag	D1 agonist	D1 antagonist
CCOCCCNc1nc2c(C)cccn2c(=O)c1/C=C1\SC(=S)N(C(C)CC)C1=O (configuration not stated)	i	i	i	114	i
CC(O)CNCCCOc1cccc(C(F)(F)F)c1 (configuration not stated)	i	-71	i	i	i
O=c1cc(-c2ccccc2)[nH]n1-c1ccccc1	nt	i	i	nt	nt
CCSC1=NC2(CCN(C(=O)NC3CCCCC3)CC2)N=C1c1ccc(C)cc1	i	nt	i	i	i
C=CCNCC#CCOc1ccc(OC)cc1	i	-62	i	i	i
CC(=O)c1cccc(NC(=O)CN2C(=O)COc3ccc(Cl)cc32)c1	i	-94.5	i	i	i
CCOc1ccccc1CN1C(=O)c2ccccc2C1C(=O)NC1CCCCCC1 (configuration not stated)	i	nt	i	i	i
FC(F)Oc1ccc(NC(=S)NC2CCSc3ccccc32)cc1 (configuration not stated)	i	i	i	i	i
Nc1nnc(SCC(=O)OCC(=O)Nc2ccccc2F)s1	i	i	i	i	-55.8
Cc1c(C(=O)NCc2ccccc2CN2CCCC2)oc2ccc(F)cc12	nt	i	i	i	-32
Cc1ccc2c(CN3CC(C)CC(C)C3)cc(=O)oc2c1 (configuration not stated)	i	i	i	i	i
Cc1cc2c(Nc3ccccc3)ncnc2s1	i	-61	i	i	i
CC(O)(c1ccc(F)c(F)c1)c1nc(-c2cccc(C(F)(F)F)c2)cs1 (configuration not stated)	nt	i	i	nt	nt
CCOC(=O)CC(=O)CSc1nc(-c2cccnc2)cc(C)c1C#N	i	i	i	i	i
CN1CCN(CCNC(=O)Nc2ccccc2C(F)(F)F)CC1	i	i	i	i	i
COc1cc2c(cc1OC)CN(Cc1ccc(OC)c(C)c1OC)CC2	i	-76.9	i	i	i
O=C(OCCN1CCCCC1)c1cccc(Cl)c1	i	-102	i	i	i
CCN1C(=NCc2ccc(OC)cc2)N[C@@H](c2ccccc2)C(C(=O)OC)=C1C	i	i	41	i	i
Cc1cc(C)cc(NC(=O)Nc2c[nH]c(=O)[nH]c2=O)c1	i	nt	i	i	i
CCOC1=C2[C@@H](CN(S(=O)(=O)c3ccccc3C)[C@H]2c2ccc(Cl)cc2)[C@H]2C(=O)NC(=O)[C@H]2C1	nt	-71.9	i	nt	nt
N#Cc1cccc(NC(=O)C2CCN(S(=O)(=O)c3ccc4[nH]c(=O)ccc4c3)CC2)c1	i	nt	i	i	i
CCc1ccc2[nH]c3nc(SCC(=O)NNC(=O)c4ccc(C(C)(C)C)cc4)nnc3c2c1	i	i	39	i	i
COc1ccc(Cl)cc1Nc1nc2ccc(C(=O)c3ccccc3)cc2n2cnnc12	i	nt	i	i	i
CCO/N=C/C(=O)Nc1ccc(F)cc1F	i	i	i	i	-75
COc1cc(/C=C2\SC(=O)N(CC(=O)Nc3cccc(C)c3)C2=O)cc([N+](=O)[O-])c1O	i	i	38	i	i
SMILES	D1 PAM	DRD3 antagonist	D3 ag	D1 agonist	D1 antagonist
O=C(CCc1nc2ccccc2s1)OCC(=O)c1ccccc1	i	i	i	i	i
COc1ccccc1C(=O)OCc1cc(=O)n2nc(C(C)C)sc2n1	i	nt	i	i	i
NC(=O)C1(N2CCCCC2)CCN(Cc2ccc(F)cc2)CC1	i	-88	i	i	i
COC(=O)c1sccc1S(=O)(=O)N(CC(=O)Nc1cccc(C)c1C)c1ccc(C)c(C)c1	i	nt	i	i	i
COc1cc(NC(=S)NCCC(c2ccccc2)c2ccccc2)c(OC)cc1Cl	i	i	i	i	i
COc1ccc(OC)c(CCNC(=O)Cn2nc(C)n3c(cc4sccc43)c2=O)c1	i	nt	i	i	i
Cc1cc2c(s1)c1cnn(Cc3ccc(F)c(C)c3)c(=O)c1n2C	i	nt	nt	i	i
O=C(c1ccc2c(c1)OCO2)C1CCCN(Cc2ccc(OC(F)F)cc2)C1 (configuration not stated)	i	-76	i	i	i
COc1cccc(NS(=O)(=O)c2ccc3c(c2)CCCN3C(=O)C2CCC2)c1	i	nt	i	i	-52
OCC1(Cc2ccc(F)cc2)CCCN(Cc2ccc(F)cc2Cl)C1 (configuration not stated)	i	-61.1	i	i	i
CCCCc1ccc(C(=O)N/C(=C\c2ccc(C)cc2)C(=O)NC2CCCCC2)cc1	i	nt	i	i	i
CN1/C(=C\C=C2/C(=O)Oc3ccccc3C2=O)C(C)(C)c2ccccc21	i	i	i	545	i
COc1ccc(CC(=O)Nc2ccc(S(=O)(=O)N(C)C3CCN(C)CC3)cc2)cc1	i	i	i	i	i
O=C(CN1CCN(c2ncccn2)CC1)N1CCc2ccccc21	i	-82	i	i	i
CCOc1ccc(-c2nc3c(c(SCC(=O)N4CCCCC4)n2)Cc2cccc(OC)c2O3)cc1	i	nt	i	i	i
CCc1ccc(OCC(=O)N(Cc2ccco2)Cc2ccco2)cc1	i	nt	i	i	i
O=C(O)CCC(NC(=O)c1ccc(Cl)cc1)C(=O)O (configuration not stated)	i	i	i	i	-31.9
NC(c1csc(NC(=O)Nc2ccccc2Cl)n1)C1CCCCC1 (configuration not stated)	nt	i	58	nt	nt
CCOC(=O)c1ccc2c(c1)N(Cc1ccc(F)cc1Cl)C(=O)c1ccccc1S2(=O)=O	i	nt	i	i	i
Cc1ccc(C(C)(C)C)cc1S(=O)(=O)Nc1cccc(C(=O)N2CCN(c3ccccn3)CC2)c1	i	i	i	33	i
O=c1c2ccccc2[nH]c(=S)n1CCN1CCCC1	i	i	i	i	i
O=C1C2CC=CCC2C(=O)N1c1ccc(N2CCN(c3ccccn3)CC2)c([N+](=O)[O-])c1 (configuration not stated)	i	i	i	i	-36
CC(C)(C)NCCCCOc1ccccc1F	i	i	i	i	i
CCCc1c(C(=O)N/N=C(\C)c2ccccn2)nnn1-c1nonc1N	nt	-85	i	nt	nt
CCCN(C(=O)c1cc(S(=O)(=O)N2CCc3ccccc32)cn1C)c1ccc(OCC)cc1	i	nt	i	i	i
Cc1csc(Nc2cccc3ccccc23)n1	i	i	i	i	-46
NC(=O)CC(NC(=O)c1ccccc1)c1ccc(NC2CCN(Cc3ccccc3)CC2)c([N+](=O)[O-])c1 (configuration not stated)	i	i	i	i	i
Cc1cnc(C(=O)OCC(=O)c2ccc(C3CCCCC3)cc2)cn1	i	i	i	i	-31
S=C(NCc1ccco1)N1CCN(c2ccccc2Cl)CC1	i	i	i	i	-33
